The AC50 is the midpoint of the concentration-response curve, whichever way the signal moves.

The source of these data is PubChem BioAssay AID1851 (National Center for Advancing Translational Sciences (NCATS), 2009).

The structures appear in SMILES notation. About 5,700 (36%) of roughly 16,000 compounds were called active. Roughly 24% stayed inconclusive and do not appear here. The list shows a part of the results. Unmarked numbers belong to inactive results. Calls come from the whole dose curve; as a rule, active = well fitted curve in the direction sought with a large enough effect; inconclusive = small, poorly fitted or top-dose-only effect, or effect the other way; inactive = no such curve, though single readings can be large or run the other way.
% is set by controls: 0 for no effect and ±100 for the full control effect.

The target of the assay is Cytochrome P450 1A2 (Homo sapiens) (UniProt P05177). Description: Cytochrome panel assay with activity outcomes. As to conditions: recombinant CYP, pro-luciferin dealkylation, luminescence, p450-cyp1a2; series mostly up to 57.1 µM; activity, negative = inhibition: at the top concentration.
Chain of Cytochrome P450 1A2 (Homo sapiens) (P05177 whole entry, looked up): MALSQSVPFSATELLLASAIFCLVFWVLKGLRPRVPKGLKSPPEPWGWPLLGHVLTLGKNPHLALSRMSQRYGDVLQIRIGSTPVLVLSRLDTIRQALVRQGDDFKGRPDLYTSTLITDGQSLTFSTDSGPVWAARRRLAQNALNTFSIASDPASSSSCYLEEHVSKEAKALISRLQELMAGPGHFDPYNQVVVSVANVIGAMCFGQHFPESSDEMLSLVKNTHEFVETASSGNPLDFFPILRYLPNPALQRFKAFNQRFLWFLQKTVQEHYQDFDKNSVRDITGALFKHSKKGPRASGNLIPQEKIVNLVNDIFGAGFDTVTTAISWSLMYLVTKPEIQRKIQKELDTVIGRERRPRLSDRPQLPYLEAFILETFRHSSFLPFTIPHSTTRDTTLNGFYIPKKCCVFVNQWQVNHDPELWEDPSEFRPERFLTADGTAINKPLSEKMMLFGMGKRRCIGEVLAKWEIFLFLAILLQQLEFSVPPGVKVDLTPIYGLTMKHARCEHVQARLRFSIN
On to `CO/N=C/c1ccc(N2CCN(C(=O)c3ccc(Cl)cc3Cl)CC2)c([N+](=O)[O-])c1`, for which the “activity, negative = inhibition” value is -16.1%.
As for `Cc1cccc(NC(=O)c2onc3c2CCCC3)c1C`, the half-maximal activity concentration (AC50) is 2.24 µM (active).
As for `O=C(c1csnn1)N1CCC[C@@]2(CCN(Cc3nccs3)C2)C1`, the “activity, negative = inhibition” value was -3.58%.
In the case of `c1cnc2ccc(C(c3nnnn3C3CCCC3)N3CCN4CCCC4C3)cc2c1` (configuration not stated), the “activity, negative = inhibition” value was -6%.
As for `Nc1ccc(-c2sc(N)nc2-c2ccccc2)cc1`, the half-maximal activity concentration (AC50) was 8.91 µM (active).
As to `Cc1cc(C)c2nc3c(c([C@H](O)[C@@H]4CCCCN4)c2c1)CC/C3=C/c1ccc(Cl)cc1`, the “activity, negative = inhibition” value is -20.6% [at 11.4 µM].
Regarding `Cn1c(=O)c2c(nc(C(=N)SCC(=O)O)n2C)n(C)c1=O`, the AC50 is 1.26 µM (active).
Turning to `CN(c1ccc(C(=O)NCC2CCCO2)cc1)S(=O)(=O)c1ccccc1` (configuration not stated), the “activity, negative = inhibition” value is 0.0846%.
For the compound `CC(=O)Nc1cc(S(=O)(=O)Nc2ccccc2)c(C)cc1C`, the “activity, negative = inhibition” value is -0.331%.
Turning to `O=C(c1ccc(Oc2ccc(C(F)(F)F)cn2)cc1)N1CCN(c2ccccc2)CC1`, the “activity, negative = inhibition” value is -23.5%.
With `COC(=O)c1ccccc1NC(=O)C1CCN(C(=O)c2ccc(OC)cc2)CC1`, the “activity, negative = inhibition” value was -10.6%.
Turning to `CCN(CCO)C[C@H]1CCC[C@H]2CCCC[C@@H]21`, the AC50 is 5.01 µM (active).
`Cc1cccc(C(=O)NNC(=O)C2CCCO2)c1` (configuration not stated): the “activity, negative = inhibition” value was -3.1%.
Regarding `O=c1cnc2cnc(N3CCOCC3)nc2n1CCc1ccccc1`, the AC50 is 3.16 µM (active).
On to `CCCCn1c(=N)n(CC(=O)c2ccco2)c2ccccc21`, for which the AC50 was 8.91 µM (active).
Regarding `Cc1cc2sc(C)[n+](CCCOS(=O)(=O)O)c2cc1C`, the activity, negative = inhibition was -10.3% [at 11.4 µM].
On to `CC1(C)CCC2=C(O1)c1ccccc1C(=O)C2=O`, for which the AC50 is 3.98 µM (active).
Regarding `Cc1ccc(C(=O)N/N=C\c2ccc[nH]2)cc1[N+](=O)[O-]`, the AC50 was 1.78 µM (active).
For the compound `COc1ccc(O[C@H]2C=C[C@@H](c3ccccc3)O[C@H]2COC(=O)CC/C(C)=N/OCC[C@@H]2C=C[C@H](OC(C)=O)[C@H](COC(C)=O)O2)cc1`, the activity, negative = inhibition was -2.16% [at 11.4 µM].
For `c1ccc2c(CSCCc3ccncc3)cccc2c1`, the AC50 was 0.178 µM (active).
For `Cc1ccccc1-c1ccc2ncnc(NC3CC3)c2c1`, the AC50 is 0.126 µM (active).
As for `CCOc1ccc(C(=O)Nc2cnn(Cc3ccc(Cl)c(Cl)c3)c2)cc1`, the AC50 is 10 µM (active).
The same measure, in the same setting: with `O=C(N/N=C/c1ccncc1)c1cc2c(ccc3ccccc32)o1` the figure was 0.355 µM (active).
With `CCCC(CCC)C(=O)NNc1cc(=O)c2c(=O)n(C)c(=O)n(C)c2[nH]1`, the “activity, negative = inhibition” value is -22.7%.
For `Cn1c(=O)c2c(nc(NCCNc3nc4c(c(=O)n(C)c(=O)n4C)n3C)n2C)n(C)c1=O`, the activity, negative = inhibition was -0.53% [at 11.4 µM].
Same read-out and setting: with `CCOC(=O)CC1C(=O)NCCN1S(=O)(=O)c1ccccc1Cl` (configuration not stated) the figure was 2.6%.
Regarding `CC1CCCC(NC(=O)C2CCN(S(=O)(=O)N3CCC4(CC3)OCCO4)CC2)C1C` (configuration not stated), the “activity, negative = inhibition” value is 0.237%.
As for `Cc1ccc(NC(=O)Cn2nc([N+](=O)[O-])c(Br)c2C)cc1C`, the AC50 is 12.6 µM (active).
On to `O=C(OCc1ccc(Cl)cc1Cl)c1cccnc1Cl`, for which the AC50 is 1 µM (active).
Consider `COc1ccc(OCCNS(=O)(=O)c2ccc3oc4ccccc4c3c2)cc1`, for which the AC50 is 2.82 µM (active).
As for `CCN(CC)Cc1nc2c(c(=O)[nH]1)C1(CCCC1)Cc1ccccc1-2`, the AC50 was 5.01 µM (active).
In the case of `COC(=O)C1=C(C)NC(C)=C(C(=O)OCCSc2ccccc2)[C@@H]1C`, the AC50 was 0.794 µM (active).
For the compound `Cc1nc2nc(-c3ccc(Cl)cc3)nn2c(C)c1Cl`, the half-maximal activity concentration (AC50) was 0.562 µM (active).
Turning to `COc1ccc(NC(=O)N2CC3(CCN(S(=O)(=O)c4ccccc4)CC3)C2)cc1`, the “activity, negative = inhibition” value is -22.4%.
Regarding `CC(C)OC(=O)c1cccc(C(=O)Oc2ccc(Br)cc2)n1`, the “activity, negative = inhibition” value was -28.5%.
For `COc1cccc(-c2nccc(NC3CCNCC3)n2)c1`, the AC50 was 6.31 µM (active).
On to `CCCNC(=O)CC(NS(=O)(=O)c1ccc(Cl)cc1)c1ccco1` (configuration not stated), for which the “activity, negative = inhibition” value was -15.2%.
In the case of `COc1ccc(CNc2ncncc2-c2ccccc2C(F)(F)F)c(OC)c1`, the AC50 was 15.8 µM (active).
As for `COc1ccccc1CNc1ccnc(-c2ccccc2Cl)n1`, the AC50 was 5.01 µM (active).
For the compound `CCC/C=C(\CCC)C(NC(=O)c1cccs1)c1ccc(C(=O)OC)cc1` (configuration not stated), the AC50 is 5.01 µM (active).
Take `CCCNC(=O)c1cc2c(C(F)(F)F)nn(C)c2s1`: the AC50 was 0.794 µM (active).
For `Cc1ccc2occ(/C=C/C(=O)O)c(=O)c2c1`, the “activity, negative = inhibition” value is -2.47%.
On to `Cc1nc(NC(=O)c2ccccc2)sc1-c1csc(Nc2ccc(Cl)cc2Cl)n1`, for which the “activity, negative = inhibition” value was -19.1%.
`O=C(c1cnc(N2CCN(c3ncccn3)CC2)c2ccccc12)N1CCN(c2ncccn2)CC1`: the “activity, negative = inhibition” value was -27.3%.
`C/C(CCN1CCc2nc(-c3ccccc3)c(-c3ccccc3)cc2C1)=N\O[C@@H](C)CN1CCCc2nc(C)c(C)cc21`: the activity, negative = inhibition is -2.64% [at 11.4 µM].
Turning to `COc1ccc(NC(=O)CN(C)S(=O)(=O)c2ccc(Cl)cc2)c([N+](=O)[O-])c1`, the “activity, negative = inhibition” value was -11.6%.
Regarding `Cc1cccc(NC(=S)NNC(=O)CC(C)O)c1C` (configuration not stated), the “activity, negative = inhibition” value was -22.8%.
